Screening results: PubChem BioAssay, several laboratories
An excerpt weighted towards active compounds, which were near 1.3% of everything screened.
DUSP3 inh – blocks human VHR1 dual specificity phosphatase; P51452; recombinant VHR phosphatase, pNPP absorbance; inhibition, % at 13.3 µM; actives 0.52% (n = 290,000); in the data active = inhibition above about 50%
Target sequence (P51452 whole entry, looked up): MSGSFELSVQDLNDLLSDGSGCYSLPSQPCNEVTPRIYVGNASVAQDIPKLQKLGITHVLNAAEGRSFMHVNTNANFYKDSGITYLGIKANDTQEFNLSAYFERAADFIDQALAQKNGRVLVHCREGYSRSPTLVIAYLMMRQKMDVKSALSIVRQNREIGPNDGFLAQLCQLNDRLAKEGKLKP
SARS 3CLpro inh – SARS-CoV 3CLpro protease inhibition; P0C6X7; recombinant SARS-CoV 3CLpro, quenched FRET peptide cleavage; inhibition, % at 6 µM; actives 0.14% (n = 290,000); AID 1706; in the data active = inhibition above about 12%
CCHF vOTU inh – blocks the CCHF virus ovarian tumor domain protease; CCHFV vOTU protease, Pep-AMC fluorescence; inhibition, % at 11.5 µM; actives 0.55% (n = 370,000); in the data active = inhibition above about 30%
Mtb hypoxia rep – Mtb hypoxia fluorescent reporter inhibition | M. tuberculosis hypoxia-regulated fluorescent reporter, fluorescence | fluorescence inhibition, % (no concentration beside the values) | actives 0.1% (n = 300,000); in the data active = fluorescence inhibition mostly above about 23%, no sharp cut-off; inactive = mostly below about 17%
PriA SSB inh – K. pneumoniae PriA-SSBct interaction inhibition | AlphaScreen SSBct-PriA binding, biotinylated peptide | inhibition, % at 33 µM | actives 0.6% (n = 430,000); in the data active = inhibition mostly above about 37%, no sharp cut-off; inactive = mostly below about 20%
Numbers stand for hits; – = inactive; · = not tested or not shown; ! = not active in a repeat.

SMILES	DUSP3 inh	SARS 3CLpro inh	CCHF vOTU inh	Mtb hypoxia rep	PriA SSB inh
Cc1ccc(S(=O)(=O)N2CCOCC2)cc1NC(=O)CNCc1ccccn1	–	–	–	–	43.8
O=C(c1ccsc1)N1CCN(c2ccc(-n3cncn3)nn2)CC1	·	·	·	·	–
CSc1ncccc1C(=O)N1CCN(S(=O)(=O)c2ccccc2)CC1	58	–	–	–	–
ONC(=Nc1ccccc1)C(=Nc1ccccc1)NO	57	–	–	–	–
Cc1nc(Oc2ccccc2)nc(C)c1NC(=O)CNC(=O)c1ccccc1	·	·	·	·	–
O=C(NCC1CCCO1)NC(=O)c1ccccc1 (stereo not given)	·	·	·	·	–
COc1ccc(CCNC(=O)CSc2nc3ccccc3c(=O)n2CC2COc3ccccc3O2)cc1OC (stereo not given)	·	·	·	·	–
OCCCNC(=S)Nc1ccc2nc(-c3ccccn3)c(-c3ccccn3)nc2c1	–	–	–	–	72
CCOc1ccc(/C=C/C(=O)Oc2ccccc2)cc1	52	–	–	–	–
O=C(c1ccccc1)c1ccccc1C(=O)N1CCc2nc3ccc(F)cn3c(=O)c2C1	·	·	·	·	–
O=C(CSc1nccn1-c1ccccc1)N1CCCc2ccccc21	·	·	·	·	72
OCc1ccnc2c(O)cccc12	–	–	–	–	87
Cc1ccccc1S(=O)(=O)N1[C@@H](c2ccccc2)C(C(=O)O)=CC[C@H]1c1ccc(Cl)cc1	·	·	–	·	–
COc1ccc(-n2cc(-c3ccc(OC)c(OC)c3)[nH]c2=S)cc1	51	–	–	·	–
COc1ccccc1CCNC(=O)C(=O)Nc1cc2c3c(c1)CCC(=O)N3CCC2	·	·	·	·	–
O=[N+]([O-])c1cc(Cl)c2cccnc2c1O	–	–	–	–	67
O=C(Nc1ccc(Cl)c(-c2nc3ccccc3[nH]2)c1)c1ccc2c(c1)OCO2	–	–	–	–	–
O=C(c1ccccc1Br)N1CCC[C@H](Cc2nc(C3CC3)no2)C1	·	·	·	·	–
COC(=O)[C@]12C[C@H](CC(=O)NCc3ccc(C)o3)C(=O)N(Cc3ccco3)C1=C[C@H](C(C)C)O[C@@H]2C1CC1	·	·	–	·	·
Cc1ccc(O)c(CN(C)Cc2cc(C)ccc2O)c1	·	·	–	–	–
CC(C)c1ccc(N2C(=O)CC(Sc3ncn[nH]3)C2=O)cc1 (stereo not given)	–	–	–	–	–
CCc1ccccc1N1C(=O)CC(N2CCN(Cc3ccccc3)CC2)C1=O (stereo not given)	·	·	·	·	–
O=C(O)C(Cc1c[nH]c2ccccc12)N1C(=O)c2ccccc2C1=O (stereo not given)	52!	–	–	–	–
COc1cccc(C(=O)N2CCN(c3ccc(-c4ccccn4)nn3)CC2)c1OC	·	·	·	·	94
O=C(Nc1nc(-c2ccccn2)cs1)c1cc(Cl)ccc1[N+](=O)[O-]	–	–	–	–	64
SMILES	DUSP3 inh	SARS 3CLpro inh	CCHF vOTU inh	Mtb hypoxia rep	PriA SSB inh
CC(=O)c1ccc(NC(=O)c2ccc(NC(=O)c3ccco3)cc2)cc1	–	–	·	–	–
CCOC(=O)N1CCN(S(=O)(=O)c2ccc(C(=O)Nc3nc4cc5c(cc4s3)OCO5)cc2)CC1	·	·	·	·	–
S=c1[nH]nc(-c2cc(-c3ccccc3)n[nH]2)n1/N=C/c1cccc(Cl)c1	50	–	–	·	·
CC(=O)C1=C(C)Nc2ncnn2C1c1ccc(O)cc1 (stereo not given)	58.2	–	–	–	–
C=CCn1c(O)c(N=Nc2c(C)n(C)n(-c3ccccc3)c2=O)c(=O)[nH]c1=S	–	–	–	–	–
CS(=O)(=O)c1ccc(CC(=O)Nc2nc(-c3ccccn3)cs2)cc1	·	·	·	·	75
CCOC(=O)C1=C(COC(=O)c2sccc2C)NC(=O)NC1C (stereo not given)	·	·	–	–	–
COc1ccc(OC)c(-c2ccc(N3CCNCC3)nn2)c1	·	·	·	·	–
COC(=O)c1ccccc1NC(=O)NCc1cccnc1	–	–	–	–	–
CCOC(=O)C1CCN(C(C(=O)Nc2ccc3c(c2)OCCO3)c2ccccc2)CC1 (stereo not given)	53	–	–	·	–
CCN(CC)CCN(C(=O)c1ccc(C(=O)c2ccccc2)cc1)c1nc2ccc(OC)cc2s1	–	–	–	–	–
O=C(NN=CC1C(=O)NC(=S)N(c2ccccc2)C1=O)c1cc(Br)c(O)c(Br)c1 (stereo not given)	·	·	·	–	62
Cn1cccc1-c1cc(C(=O)NN=Cc2ccccc2Cl)[nH]n1	·	·	·	–	39.9
Cc1ccc(Nc2c([N+](=O)[O-])cc(C(=O)N3CC(=O)Nc4ccccc43)cc2[N+](=O)[O-])c(C)c1	–	–	–	–	42.6
C=CCSc1cccc2cccnc12	·	·	·	·	125
CC1CN(C(=O)c2cc3cc(F)ccc3[nH]2)CC(C)O1 (stereo not given)	53	–	–	–	–
Cc1ccc(Nc2nc(N3CCOCC3)nc(N3CCN(c4ccccc4)CC3)n2)cc1	·	·	·	·	–
